The list is not random: actives were taken first. Their share in the collection is about 7%.
D3 ag – qHTS of D3 Dopamine Receptor Agonist: qHTS. D3R DiscoveRx beta-arrestin cells, luminescence, 90 min. D(3) dopamine receptor (Homo sapiens), P35462. max activation, %. 0.58% of 410,000 active; in the data active = max activation above about 30%; also: 0% is about no effect
Target sequence (P35462 whole entry, looked up): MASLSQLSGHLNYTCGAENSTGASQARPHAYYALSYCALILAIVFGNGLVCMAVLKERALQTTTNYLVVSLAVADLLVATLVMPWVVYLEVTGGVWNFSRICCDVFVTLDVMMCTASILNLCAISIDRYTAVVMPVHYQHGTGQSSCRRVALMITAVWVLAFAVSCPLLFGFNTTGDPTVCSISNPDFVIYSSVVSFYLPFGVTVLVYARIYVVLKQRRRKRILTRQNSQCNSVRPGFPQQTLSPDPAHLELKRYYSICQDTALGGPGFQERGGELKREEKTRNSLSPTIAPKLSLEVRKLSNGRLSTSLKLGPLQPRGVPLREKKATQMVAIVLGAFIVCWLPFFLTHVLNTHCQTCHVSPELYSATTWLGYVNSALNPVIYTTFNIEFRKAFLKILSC
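Cells at 1500/well, incubated overnight, then treated with pinned compounds (dopamine as control) for 90 min at 37 degrees C. DiscoveRx reagent added for 30 - 60 minutes at room temperature; luminescence read.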
a7 integrin act – qHTS for Activators of Integrin-Mediated Alleviation for Muscular Dystrophy; alpha7betagal myoblasts, beta-gal FDG fluorescence, 48 h; Potency, µM (highest dose often 38.3 µM), for the others: top-dose activation, hits mostly activators; 0.064% of 350,000 active; AID 624291, 2012;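 also: potency is read from the fitted curve at half-maximal effect; 100% = response of the positive control SU9516; nearly all actives have a fitted effect of over 60% in size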
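alpha7betagal+/- myoblasts (passage 13, 250/well) treated 48 h at 37C with compounds at 1:260 dilution of DMSO stock. Lysed, then beta-galactosidase activity read as FDG fluorescence (ex 480/em 540) after 30 min, with pre-read for autofluorescence.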
IL1B secr inh – qHTS for Inhibitors of Inflammasome Signaling: IL-1-beta AlphaLISA Primary Screen; THP-1 LPS/ATP IL-1B secretion, AlphaLISA, 16 h; active compounds read low; activity change, % at 57.5 µM; 4.7% of 360,000 active; in the data active = activity change below about -50%; inconclusive = mostly about -30% to -49%; also: % is scaled to controls: 0 for no effect and ±100 for the full control effect
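THP-1 cells pretreated 1 hr with compounds (up to 57.5 uM final), then stimulated with LPS (250 ng/mL final) plus ATP (1.25 mM final); secreted IL-1B measured by AlphaLISA after 16 hr, decreased signal indicating inhibition.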
D3 antag – qHTS of D3 Dopamine Receptor Antagonist: qHTS; AID 652054, 2013; max response, negative = inhibition, %; 2.5% of 360,000 active; D3R cells, DiscoveRx beta-arrestin luminescence, antagonist mode; active compounds read low; D(3) dopamine receptor (Homo sapiens), P35462; in the data active = max response below about -50%; inconclusive = no clear call, values can overlap the other calls; also: % is scaled to controls: 0 for no effect and ±100 for the full control effect
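Cells expressing the human receptor were seeded at 1500 cells/well, incubated overnight at 37 degrees C in 5% CO2, then exposed to library compounds with dopamine controls for 90 minutes at 37 degrees C before luminescent detection.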
ATXN viability – Viability Counterscreen for Primary qHTS for Inhibitors of ATXN expression; S2 cells (HEK-293 line with an ATXN2-luciferase reporter) viability, CellTiter-Fluor protease fluorescence, 24 h; Potency, µM (top dose mostly 56.7 µM), most hits filed as cytotoxic; 0.49% of 400,000 active; AID 651635, 2014; also: potency is read from the fitted curve at half-maximal effect; nearly all actives have a fitted effect of over 40% in size
ATXN2 expr inh – Primary qHTS for Inhibitors of ATXN expression | 0.72% of 360,000 active | Potency, µM (series often up to 57 µM), for the others: at the highest dose activity change, negative = inhibition, most hits filed as inhibitors | HEK-293 ATXN2-luciferase reporter, luminescence, 24 h; also: potency is read from the fitted curve at half-maximal effect; % is scaled to controls: 0 for no effect and ±100 for the full control effect; nearly all actives have a fitted effect of over 55% in size
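ATXN2-luciferase reporter cells (luciferase flanked by upstream and downstream ATXN2 gene portions) were treated 24 h at 37 °C with compounds at up to 57 uM. SteadyGlo luminescence gave expression; GF-AFC fluorescence gave viability.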
The depositor's hits bear a star; i = inactive; ? = inconclusive; . = no result shown. Unless noted, calls follow the shape of the dose curve; as a rule, active = well fitted curve in the direction sought with a large enough effect; inconclusive = small, poorly fitted or top-dose-only effect, or another doubt; inactive = no such curve, though single readings can be large; an effect the other way counts as inactive or inconclusive.

SMILES | D3 ag | a7 integrin act | IL1B secr inh | D3 antag | ATXN viability | ATXN2 expr inh
Cc1ccccc1S(=O)(=O)N(C)C[C@@H]1OCc2cnnn2CCCC(=O)N([C@@H](C)CO)C[C@@H]1C | -2 | 17% | -10 | -24 | i | -2%
Cc1onc(-c2ccccc2Cl)c1C(=O)Oc1ccc(Cl)cc1Cl | 2 | . | . | . | . | .
CCCc1ccc(-c2cc(C(=O)N/N=C/c3ccc([N+](=O)[O-])o3)c3ccccc3n2)cc1 | -5 | -51% | -16 | -3 | ? | 2%
O=c1[nH]c(-c2ccccn2)cc2ccccc12 | -5 | -2% | -56* | -18 | i | 23%
CCOC(=O)c1ccc(NC(=O)c2nc[nH]c2C(=O)N(C)Cc2ccccc2)cc1 | -1 | 5% | -5 | 34 | i | -13%
CC(=O)Nc1ccc(NC(=O)c2nc(S(=O)(=O)Cc3ccccc3)ncc2Cl)cc1 | -1 | -88% | . | -29 | ? | .
Cc1ccn2c(=O)nc(SCC(=O)N3CCN(c4ccccc4)CC3)nc2c1 | 3 | -4% | 8 | 15 | i | -3%
Cc1ccc2nc3c(c(Nc4ccc(O)cc4)c2c1)CCC3 | -4 | 12% | -6 | -22 | ? | .
COc1ccc(NC(=O)c2ccc(C)cc2Cl)c([N+](=O)[O-])c1 | 2 | 14% | -30 | -63* | i | 47%
O=C(Cn1ncc2c3ccccc3n(Cc3ccccc3F)c2c1=O)NCCCN1CCCC1=O | 1 | -43% | -53* | -11 | i | -17%
CN1CCCN(CC(O)COCc2cccs2)CC1 (centres undefined) | 10 | -32% | 14 | 5 | i | 4%
CN(C)/C=C/C(=O)c1cccc(Cl)c1 | 1 | 3% | ? | -15 | i | 2%
O=C(C1=C[C@@H](c2ccc(C(F)(F)F)cc2)C[C@@H](OCc2ccc(CO)cc2)O1)N1CCOCC1 | 5 | 5% | -3 | 8 | i | 8%
O=C(c1cccs1)N1CCC(c2ccccc2)C1 (centres undefined) | -8 | 5% | 0 | -59* | i | -14%
CC(=O)OCn1ncc(N2CCOCC2)c(Br)c1=O | 1 | -14% | 4 | 5 | ? | -14%
CCCCn1c(-c2ccc(Br)cc2F)nc2c1c(=O)[nH]c(=O)n2CC(C)C | -2 | -19% | -68* | 24 | i | ?
Cc1ccc(NC(=O)CN(C)C(=O)c2cc(-c3cccs3)nn2-c2ccccc2)cc1 | -19 | 15% | -52* | -23 | i | ?
CCOC(=O)CNC(=O)CSc1nc(Cc2cccs2)nc2ccccc12 | -9 | 11% | -11 | -25 | i | 4%
Cc1cc(NCCCn2ccnc2)n2nc(C)c(-c3ccc(Cl)cc3)c2n1 | 0 | -62% | -60* | -23 | 16µM* | ?
O=C(OCC(=O)N1CCN(C(=O)c2ccco2)CC1)c1cc(-c2ccccc2)nc2ccccc12 | 6 | -3% | -70* | 67 | i | -10%
COc1coc(C(O)CN)cc1=O (centres undefined) | -13 | 13% | 4 | -12 | i | 0%
COC(=O)c1cnc(Nc2nc(C(N)c3ccccc3Cl)cs2)nc1C(F)(F)F (centres undefined) | 0 | . | -6 | -21 | 25µM* | ?
CC(C)C[C@@H](CN1CCCC1CN1C(=S)NC[C@@H]1Cc1ccc(O)cc1)N1C[C@H](Cc2ccc(O)cc2)N(CC2CCCCC2)C1=S (some centres undefined) | 9 | -42% | -87* | -17 | ? | ?
C[C@@H](c1ccccc1)N1C[C@H](COCc2ccccc2)Oc2cc(N3CC[C@H](N(C)C)C3)ccc2S1(=O)=O | -11 | . | -9 | -20 | 16µM* | ?
O=C(CN1C(=O)c2ccccc2C1=O)NCC(=O)OCC(=O)c1ccc(Cl)cc1 | 1 | 21% | 18 | -5 | i | 13%
COc1ccc(C)cc1NC(=O)c1ccc(=O)n(Cc2ccccc2)c1 | -17 | . | . | . | i | -21%
